Assay in all cases: NCI-60 one-dose screen, 48 h (100 = growth as untreated, 0 = no growth, -100 = all killed)
Holding throughout (details): 10 µM unless noted

Assay [1] has as its system HCT-15 colon.
Assay [2] deals with HT29 colon.
Assay [3] concerns SNB-75 CNS.
Assay [4] relates to SNB-19 CNS.
Assay [5] concerns U251 CNS.
The subject of assay [6] is PC-3 prostate.
Assay [7] deals with SK-MEL-5 melanoma.
The subject of assay [8] is UACC-62 melanoma.
For assay [9], the system named is LOX IMVI melanoma.
Assay [10] has as its system SK-MEL-28 melanoma.

Compounds without any hit were thinned out: in the full panel of roughly 83,000, 20% have a hit.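 Results are percent growth after 48 hours of single-concentration exposure. 100 means growth as in untreated cells, lower positive values show inhibition; negative values down to -100 show cell death.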 Values without a mark were called inactive. Activity calls are given as the source filed them. How the source made its calls: active means growth percent below 10; inactive means the rest.

Turning to `CC(C)=CC/C=C(/C)[C@H]1CC[C@]2(C)[C@@H]1CC[C@@H]1[C@@]3(C)CCC(=O)NC(C)(C)[C@@H]3CC[C@]12C`, the growth in assay [1] was 11.7% [100 µM]; in [2], -0.044% [100 µM] (active); in assay [3], 19.7% [100 µM]; in [4], 24.9% [100 µM]; in assay [5] it was -67% [100 µM] (active); in [6], 16.5% [100 µM]. Also, the growth is -93.5% [100 µM] (active) in assay [7], -24.4% [100 µM] (active) in [8], -90.1% [100 µM] (active) in [9] and -77.3% [100 µM] (active) in [10].
On to `O=C(CCCSc1nc(-c2ccccc2)cc(-c2ccccc2)n1)NO`, for which the growth in assay [1] is 20.4%; in assay [2] it was 2.72% (active); in [3] it was 9.8% (active); in assay [4] it was 21.6%; in assay [5] it was -13.2% (active); in [6], 26.2%. Moreover, the growth is -17.3% (active) in assay [7], -20.9% (active) in assay [8], -25.3% (active) in assay [9] and 26% in [10].
On to `O=C(CSc1nc2ccc([N+](=O)[O-])cc2[nH]1)Nc1cccc(Cl)c1`, for which the growth in assay [1] is 23.3%; in [2], 21.1%; in assay [3] it was 23.9%; in [4] it was 17.6%; in assay [5], 13.6%; in assay [6] it was 11.7%. Besides, the growth in assay [7] was 0.349% (active); in assay [8], 8.24% (active); in [9] it was 27.7%; in [10], 28.9%.
On to `CC(C)[C@H]1CCC2=C3CC[C@]45OC(=O)[C@@]6(CCC(C)(C)C[C@H]64)CC[C@@]5(C)[C@]3(C)CC[C@@]21C`, for which the growth in [1] is 85.8% [100 µM]; in assay [2], 42.2% [100 µM]; in [3], 30.4% [100 µM]; in assay [4] it was 71.6% [100 µM]; in assay [5], 66.5% [100 µM]; in assay [6] it was 39.3% [100 µM]. Also, the growth in assay [7] is 42.6% [100 µM]; in [8], 59.3% [100 µM]; in [9] it was 78.8% [100 µM]; in assay [10], 87.4% [100 µM].
`C=CCCCCCCCCC(=O)OC(C)C`: the growth is 99.1% in assay [1]; 98.6% in [2]; 103% in assay [3]; 105% in [4]; 96.1% in assay [5]; 99.7% in assay [6]. The growth in assay [7] was 95.9%; in assay [8], 105%; in assay [9], 100%; in assay [10], 104%.
As to `CCOC(=O)COc1c(C)cc(SSc2cc(C)c(OCC(=O)OCC)c(C)c2)cc1C`, the growth is 88.8% in [1]; 97.8% in assay [2]; 87.9% in [3]; 109% in [4]; 75.4% in [5]; 65.2% in assay [6]. Moreover, the growth in [7] is 94.6%; in assay [8] it was 87.3%; in [9], 103%; in [10], 100%.
As for `COc1cc2c(c(OC)c1OC)-c1ccc(NNC(N)=S)c(=O)cc1[C@@H](NC(C)=O)CC2`, the growth in assay [1] is 38.8%; in [2], -17.8% (active); in [3] it was 59.5%; in assay [4], 42.3%; in [5] it was 13.6%; in assay [6], 13.8%. Also, the growth in assay [7] is -41.2% (active); in [8] it was 32.2%; in assay [9], 26.2%; in [10] it was 62.8%.
`CSc1cccc([N+](=O)[O-])c1`: the growth in assay [1] is 100%; in [2] it was 90.2%; in assay [3], 115%; in assay [4], 110%; in assay [5] it was 109%; in assay [6], 96.9%. Also, the growth is 99.8% in assay [7], 98% in assay [8], 92.5% in assay [9] and 111% in [10].
As to `O=C(CCN1CCCCC1)c1ccc(Cl)cc1`, the growth in assay [1] was 98.5%; in assay [2], 104%; in [3] it was 89.1%; in assay [4], 103%; in assay [5] it was 107%; in assay [6], 91.6%. Also, the growth in assay [7] is 97.6%; in assay [8] it was 103%; in assay [9], 91.3%; in [10] it was 108%.
Regarding `CC1(C)CC[C@]23CC[C@]4(C)[C@H](CC[C@@H]5[C@@]6(C)C/C(=C/c7ccncc7)C(=O)C(C)(C)[C@@H]6CC[C@]54C)[C@H]2[C@H]1OC3=O`, the growth was 76.5% [100 µM] in assay [1]; 71.5% [100 µM] in assay [2]; -49.9% [100 µM] (active) in [3]; 17.3% [100 µM] in assay [4]; 39.2% [100 µM] in assay [5]; 50.5% [100 µM] in assay [6]. Moreover, the growth in assay [7] was 36.3% [100 µM]; in assay [8], 56.4% [100 µM]; in assay [9] it was 76.7% [100 µM]; in assay [10], 87.7% [100 µM].
`CCOC(=O)c1c[nH]c2cc(OCC3CC3)c(OCC3CC3)cc2c1=O`: the growth in assay [1] was 104%; in [2], 111%; in [3] it was 114%; in assay [4], 117%; in [5], 119%; in [6] it was 95.1%. For the same compound, the growth in [7] was 112%; in assay [8] it was 104%; in assay [9], 113%; in assay [10], 110%.
For the compound `COc1ccc(/C=C2\N=C(Nc3ccccc3)N(NC(=O)c3ccccn3)C2=O)cc1`, the growth was 91.6% in assay [1]; 112% in assay [2]; 72.4% in assay [3]; 87.2% in assay [4]; 95.8% in assay [5]; 101% in [6]. The growth was 93.4% in assay [7], 86.2% in [8], 95.5% in assay [9] and 102% in assay [10].

These data come from PubChem BioAssay (NCI).
